The sample as a whole holds a higher share of hits than the screen did.
Pf Dd2 growth – blocks in vitro growth of P. falciparum Dd2 | AID 1347417 | P. falciparum Dd2 growth, SYBR Green, 72 h | Potency, µM (series often up to 28.9 µM), most hits filed as inhibitors | 120,000 compounds, 4.3% hits; active = well fitted inhibition curve with a large enough effect; note: nearly all actives have a fitted effect of over 65% in size
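Infected erythrocytes (Dd2, 0.3% parasitemia, 2.5% hematocrit final) are added to compound in RPMI-1640/Albumax II medium, grown 72 h at 37C in low oxygen, then lysed with saponin/Triton-X containing SYBR Green and read by fluorescence.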
Each line names hits and unclear results; the compound was inactive in the other large screens.

CC1CCN(Cc2ccccc2OCC(O)CN2CCSCC2)CC1 (configuration not stated)	Pf Dd2 growth 4.5µM
CCc1nc(C)sc1C(=O)N1CCN(c2ccc(C)cc2)C(=O)C1	none
O=C(NCCc1ccc(Cl)cc1)c1cc(-c2cnccc2Cl)c2cccn2n1	none
CNC(=O)c1c(NC(=O)Cc2coc3ccc(OC)cc23)sc2c1CCCC2	none
Cc1cccc(NC(=O)N2CCC3(CC2)CC(N(C2CC2)S(C)(=O)=O)CCO3)c1 (configuration not stated)	none
O=C1CC(c2ccccc2)N(C(=O)CNC(=O)Cn2ccnc2)CCCCCN1 (configuration not stated)	none
Cn1nc2n(c1=O)CCC(NS(=O)(=O)c1cccnc1)CC2 (configuration not stated)	none
COc1ccc(C(=O)Nc2ccc(S(=O)(=O)N(Cc3ccccc3)c3ccccc3)cc2)cc1	none
CCc1ccc(NC(=O)C2CCN(C(=O)c3ncn4c3COC(c3ccccc3)C4)CC2)cc1 (configuration not stated)	none
Cc1nc(-c2cccc(S(=O)(=O)N3CCC(C(=O)NCc4ccccc4Cl)CC3)c2)no1	none
CCN(CC)CCNC(=O)C1CCN(c2nn3cc(-c4ccc(F)cc4)nc3s2)CC1	none
CCOC(=O)C1CCN(C(=O)CC(c2ccc(OC)c(OC)c2)c2c[nH]c3c(CC)cccc23)CC1 (configuration not stated)	Pf Dd2 growth 1.26µM
O=C(O)COCC(=O)N1CC[C@@H]2[C@H]1C(=O)N(c1ccc(F)c(Cl)c1)C(=O)N2Cc1ccccc1	none
COc1ccc(Nc2ncnc3sc4c(c23)CCCC4)cc1	none
COCCN1C(=O)c2ccccc2C(C(=O)NCCCc2ccccc2)C12CCCC2 (configuration not stated)	Pf Dd2 growth 11µM
CC(C)c1nc2ccc(C(=O)NCc3ccc(N(C)C)cc3)cc2o1	none
COc1cc(C2Nc3c(C)cc(C)cc3-c3cc(C)nn32)cc(OC)c1O (configuration not stated)	none
CCOc1ccccc1CN(CCc1ccc2c(c1)OCO2)Cc1cc(OC)c(OC)cc1OC	Pf Dd2 growth 4µM
CCCn1c(COc2cccc(C)c2)nc2ccccc21	none
COc1ccc(-c2nnc3n2CCN(C(=O)c2ccc(F)cc2)C3)cc1	none
Cc1ccccc1OCCn1c(=N)n(C(C)C)c2ccccc21	Pf Dd2 growth 5.6µM
O=C(c1ccncc1)N1CCC(c2nnc3n2CCNC3)CC1	none
COc1ccc(OC)c(CNC(=O)c2ccc(-c3ccc(N4CCSCC4)nc3)cc2)c1	none
Cc1ccc(-n2nc(C)c([C@@H]3C=C[C@@H](NC(=O)NC4CCCCC4)C3)c2C)cc1Cl	none
COc1ccc(NC(=O)C2=C(C)Nc3c(C(=O)Nc4ccc(C)cc4)cnn3C2c2cccc(Cl)c2)cc1 (configuration not stated)	Pf Dd2 growth 3.2µM
CCc1cccc2c(C(CC(=O)NCc3ccc4c(c3)OCO4)c3ccc(OC)c(OC)c3)c[nH]c12 (configuration not stated)	Pf Dd2 growth 3.98µM
CC(C)(C)OC(=O)N1CCC(c2c(C(=O)NCc3ccc4c(c3)OCO4)cnn2-c2ccc(F)cc2F)CC1	Pf Dd2 growth 7.9µM
COc1ccc(OCC(=O)Nc2ccc3c(c2)nc(CCNC(=O)c2ccco2)n3C)cc1	none
CCOC(=O)c1ccc(NC(=O)Cn2nc(SC)c(S(=O)(=O)c3ccc(Cl)cc3)c2N)cc1	Pf Dd2 growth 11.2µM
Cc1ccc2c(c1)nc1n2[C@@H](CNC2CCOCC2)COC1	none
COc1cccc(NC(=O)C2CCCN(c3ncnc4onc(C)c34)C2)c1 (configuration not stated)	none
Cc1ccc(-c2ccc(N)nc2)c2cccnc12	none
CCC(Cn1cnc(-c2ccccc2)c1-c1ccc(C#N)cc1)N1CCN(C)CC1 (configuration not stated)	Pf Dd2 growth 8.91µM
CC1=C[C@@H](CN)[C@H](C(C)C)C[C@H]1Cc1nc2ccccc2[nH]1	none
Cn1c([C@H]2CCN(S(=O)(=O)c3ccc(F)cc3)C2)nc2ccccc21	none
COc1cccc(CNC(=O)C2(N3C[C@@H](C)O[C@@H](C)C3)Cc3ccccc3C2)c1	none
Cc1nnc(-c2cc(-c3cccc(O)c3)ccn2)n1CCc1ccccc1	none
CN(C)Cc1ccc(-c2cc3c(ccn3Cc3ccncc3)c(N3CCOCC3)n2)cc1	Pf Dd2 growth 11µM
CN(C)[C@H]1CCCCN(C(=O)c2ccc(CSc3ccccn3)cc2)C1	none
Cc1ccc(NC(=O)C2CCN(S(=O)(=O)c3cccc4nonc34)CC2)cc1C	none
Cn1c(CN2CCOCC2)nnc1C1CCCN(S(=O)(=O)C2CC2)C1 (configuration not stated)	none
CCOCCCNC(=O)C1CCCN(c2ncnc3onc(C)c23)C1 (configuration not stated)	none
Cc1ccc(CNC(=O)c2cc3sccc3n2Cc2ccc(Cl)cc2)cc1	none
COc1cccc(OCc2nc([C@@H]3C[C@H]3c3ccccc3)n(CCO)n2)c1	none
O=C(NCC1CCCO1)C1CCN(C2CCN(C(=O)CCC3CCCCC3)CC2)CC1 (configuration not stated)	none
COc1ccc(N2CCN(C(=O)c3ccc4c(c3)N(Cc3cc(C)ccc3C)C(=O)c3ccccc3S4=O)CC2)cc1 (configuration not stated)	none
Cc1ccc(-c2ccccc2C=O)cc1Cl	none
CNC(=O)N1CCCCCCn2c(nnc2-c2ccc(F)cc2)CC1	none
Cc1ccc2c(C)c(C(=O)N(C)CCOc3ccccc3)oc2c1C	none
COc1ccc(NC2CCCN(C(=O)c3cn(CCCN)nn3)C2)cc1 (configuration not stated)	none
O=C(C1CCCCC1)N(Cc1cccnc1)c1nc2ccc(Cl)cc2s1	Pf Dd2 growth 3.16µM
N#CCn1nc2n(c1=O)CCN(C(=O)COc1ccc(Cl)cc1)CC2	none
COc1ccccc1Cn1c(CNS(=O)(=O)c2c(C)cc(C)cc2C)nc2cccnc21	Pf Dd2 growth 13µM
CC(C)(C)OC(=O)N1CCC(c2c(C(=O)NCc3ccc(F)cc3)cnn2-c2ccc(F)cc2)CC1	none
CNC(=O)[C@@H]1C[C@@H](NC(=O)c2ccc3n[nH]nc3c2)CN1C(=O)CSC	none
COc1cc(Cl)c(C)cc1NC(=O)c1sc2nc(C)cc(C)c2c1N	none
COc1cccc(NC(=O)CC2CCCN(c3cn[nH]c(=O)c3)C2)c1 (configuration not stated)	none
COc1ccc(CN2CC[C@H]3CN(C)CC[C@H]3CC2=O)cc1	none
O=C(C1CC1)N1Cc2ccccc2NC(=O)C12CCNCC2	none
CCCN(Cc1ccncc1)C(=O)c1cnc(-c2ccccn2)[nH]c1=O	Pf Dd2 growth 13µM
COc1ccc(C(CNC(=O)c2oc3ccc(C)cc3c2C)N2CCOCC2)cc1 (configuration not stated)	none
CCOC(=O)C1CCN(C(=O)c2nn(-c3ccc(C)cc3)c(=O)c3c2c2ccccc2n3C)CC1	none
COCCNC(=O)c1cc2c(Cl)nc3ccc(C)cc3c2s1	none
Cc1ccc(-c2ccccc2CN)cc1Cl	Pf Dd2 growth 11.2µM
COc1ccccc1CN1C[C@@H]2C(=O)N(Cc3ccc4c(c3)OCO4)C(=O)[C@@H]2C1	none
CCc1nc(-c2c3n(c(=O)n(CC(=O)Nc4ccc(C)c(F)c4)c2=O)CCCC3)no1	none
C[S+](=O)([O-])c1ccc(-c2nc(C(=O)NCc3cccnc3)n3ccccc23)cc1	none
COC(=O)CNC(=O)c1nc(-c2ccccc2OC)c2ccccn12	none
CN1[C@@H](CCC(=O)NCc2ccccc2)CNC(=O)[C@@H]2[C@H]1CCN2Cc1cccc(OC(F)(F)F)c1	none
CCc1nc(NC(=O)C2c3ccccc3C(=O)N(CCOC)C23CCCC3)sc1C (configuration not stated)	Pf Dd2 growth 2µM
Cn1cc(C(=O)NC2CC(=O)N(Cc3cccc4ccccc34)C2)ccc1=O (configuration not stated)	none
CNC(=O)c1cc[nH]c1C1CCCN(C(=O)CN2CCCC2=O)C1 (configuration not stated)	none
CC(C)C[C@@H]1N[C@H](C(=O)NCC2CC2)Cc2cn(Cc3cccnc3)c3cccc1c23	none
COCC1CN(C2CCC2)CC12CCN(C(=O)c1cncn1C)CC2 (configuration not stated)	none
